Screening data deposited in PubChem BioAssay by National Center for Advancing Translational Sciences (NCATS).
A selection: hits, their analogues and other compounds. The true share with any hit is near 7.9%.
SW480 rerep = DNA re-replication induction in SW480 cells; SW480 DNA re-replication, Hoechst DNA content imaging, 48 h; Potency, µM (titrated, usually from 46.1 µM), inactives show at the top dose re-replication activation, most hits filed as activators; actives 1.8% (n = 340,000); also: % of control where 0% means no effect; nearly all actives have a fitted effect of over 55% in size
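Per well, 250 cells were exposed to pinned compound for 48 hr. Nuclear DNA was visualised with Hoechst (40 min, 37 C) and total object intensity recorded by fluorescence scanning.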
MCF10A rerep = induces DNA re-replication in MCF 10a normal breast cells; Potency, µM (doses to about 46.1 µM), for inactives: top-dose activity, positive = re-replication, hits mostly activators; actives 2.9% (n = 350,000); MCF 10A DNA re-replication, Hoechst nuclear intensity, 48 h; AID 624296; also: % of control where 0% means no effect; nearly all actives have a fitted effect of over 50% in size
KB-V1 cytotox = KB-V1 MDR subline cytotoxicity; Potency, µM (titrated, usually from 46.1 µM), usual class: cytotoxic; KB-V1 MDR cells viability, CellTiter-Glo, 72 h; actives 3.4% (n = 400,000); AID 1347076; also: % is scaled to controls: 0 for no effect and ±100 for the full control effect; nearly all actives have a fitted effect of over 60% in size
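Potencies derive from concentration-effect curves fitted to normalized luminescence (CellTiter-Glo) of KB-V1 cells treated for 72 h at 37 degrees C in phenol-red-free DMEM containing 10% FBS.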
KB-3-1 cytotox = KB-3-1 parental cell cytotoxicity. Potency, µM (titrated, usually from 46.1 µM), most hits filed as cytotoxic. AID 1347075. actives 1.4% (n = 400,000). KB-3-1 viability, CellTiter-Glo ATP luminescence, 72 h; also: % is scaled to controls: 0 for no effect and ±100 for the full control effect; nearly all actives have a fitted effect of over 60% in size
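Cytotoxicity measured as CellTiter-Glo luminescence after 72 h at 37 C. Compound titrations were pinned onto drug-naive KB-3-1 parental adenocarcinoma cells grown in DMEM with 10% FBS, and normalized data fitted to concentration-response curves.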
HT1080-NT tox = kills 2HG-producing HT-1080-NT fibrosarcoma cells; actives 1.6% (n = 360,000); Potency, µM (titrated, usually from 46.1 µM), for the others: top-dose activity, negative = less viability, hits mostly cytotoxic; HT-1080-NT fibrosarcoma viability, CellTiter-Glo ATP luminescence, 48 h;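 also: NT is the 2HG producing partner of a matched IDH1 knockdown line; 0% = DMSO-treated cells and -100% = media-only wells without cells; nearly all actives have a fitted effect of over 55% in size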
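750 cells/well, RPMI + 5% FBS; 2 h settle, compound pin-transfer, 48 h at 37 degrees C. CellTiter-Glo 10 min RT, luminescence. Normalized to DMSO and media-only wells.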
HT1080 IDH1KD tx = toxicity to HT-1080 IDH1 knockdown cells (counter line) | HT-1080 IDH1 knockdown viability, ATP luminescence, 48 h | Potency, µM (titrated, usually from 46.1 µM), for inactives: at the highest dose activity, negative = toxicity, actives largely listed as cytotoxic | actives 2% (n = 360,000);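 also: 0% = DMSO wells and -100% = cell-free medium wells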
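HT-1080-IDH1KD cells (IDH1 knocked down), 750/well in RPMI with 5% FBS, treated with compound 48 h at 37 degrees C. Viability by CellTiter-Glo luminescence, normalised to DMSO and no-cell wells; concentration-response curves classed.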
The depositor's hits bear a star. Calls follow the shape of the dose curve; as a rule, active = well fitted curve in the direction sought with a large enough effect; inconclusive = small, poorly fitted or top-dose-only effect, or another doubt; inactive = no such curve, though single readings can be large; an effect the other way counts as inactive or inconclusive. Potency is read from the fitted curve at half-maximal effect.

Screening CC(C)C(NS(=O)(=O)c1c(Cl)cccc1Cl)C(=O)OCC(=O)c1c[nH]c2ccccc12 (configuration not stated) returned MCF10A rerep 13%, KB-V1 cytotox 21µM*, KB-3-1 cytotox inactive, HT1080-NT tox -17% and HT1080 IDH1KD tx -26%.
COC(=O)CCN1CCC(c2cc(-c3cccc(C(F)(F)F)c3)n[nH]2)CC1 was read as SW480 rerep 4%, MCF10A rerep 5%, KB-V1 cytotox inactive, KB-3-1 cytotox inactive, HT1080-NT tox -3% and HT1080 IDH1KD tx 17%.
Screening CCOC(=O)c1cc2c(=O)n3ccccc3nc2n(C(C)C)c1=NC(=O)c1ccco1 returned SW480 rerep 7.3µM*, MCF10A rerep 7.3µM*, KB-V1 cytotox inconclusive, KB-3-1 cytotox inactive, HT1080-NT tox -18% and HT1080 IDH1KD tx -16%.
COc1ccc(C#Cc2ccc3c(=O)c4ccccc4n(C)c3c2)cc1 was read as SW480 rerep inconclusive, MCF10A rerep inconclusive, KB-V1 cytotox inactive, KB-3-1 cytotox inactive, HT1080-NT tox 1% and HT1080 IDH1KD tx 3%.
For O=C(NCC(=O)N1CCCCCCC1)c1cccc([N+](=O)[O-])c1 the results were SW480 rerep 2%, MCF10A rerep 0%, KB-V1 cytotox 21µM*, KB-3-1 cytotox inactive, HT1080-NT tox -3% and HT1080 IDH1KD tx -3%.
For CCCC[n+]1c(-c2ccc(Cl)cc2Cl)csc1Nc1ccccc1 the results were SW480 rerep 1%, MCF10A rerep 23µM*, KB-V1 cytotox inconclusive, KB-3-1 cytotox inactive, HT1080-NT tox -12% and HT1080 IDH1KD tx 0%.
For CC(C)(C)Sc1ccc(/C=N/O)cc1[N+](=O)[O-] the results were SW480 rerep 2%, MCF10A rerep 4%, KB-V1 cytotox 23µM*, KB-3-1 cytotox inactive, HT1080-NT tox -15% and HT1080 IDH1KD tx -19%.
For CN(C)CCNc1ncnc2c1cnn2-c1cccc(Cl)c1 the results were KB-V1 cytotox inactive and KB-3-1 cytotox inactive.
For O=S(=O)(Nc1cccc(-c2ccc3nncn3n2)c1)c1cccc(F)c1 the results were SW480 rerep -2%, MCF10A rerep 9%, KB-V1 cytotox inactive, KB-3-1 cytotox inactive, HT1080-NT tox -5% and HT1080 IDH1KD tx 0%.
Clc1cccc(C[n+]2cc(-c3ccccc3)n3c2CCC3)c1 was read as SW480 rerep -33%, MCF10A rerep 17%, KB-V1 cytotox inactive, KB-3-1 cytotox 9.2µM*, HT1080-NT tox 0% and HT1080 IDH1KD tx inconclusive.
COc1ccccc1CN1CCC(CNC(=O)c2cnn(-c3ccc(C)c(C)c3)c2C2CCN(C(=O)OC(C)(C)C)CC2)CC1 was read as KB-V1 cytotox inactive and KB-3-1 cytotox inactive.
For Cc1ccc(CN2C(=O)N/C(=C/c3ccc(-c4ccc(C(=O)O)cc4)o3)C2=O)cc1 the results were SW480 rerep 4.6µM*, MCF10A rerep 8.2µM*, KB-V1 cytotox inactive, KB-3-1 cytotox inactive, HT1080-NT tox -5% and HT1080 IDH1KD tx 3%.
CC(C)C[C@H]1CN(CCCC[C@H]2CNC(=O)C(=O)N2CCC2CCCCC2)C(=O)C(=O)N1CCC1CCCCC1 was read as KB-V1 cytotox inactive, KB-3-1 cytotox inconclusive, HT1080-NT tox 1% and HT1080 IDH1KD tx 23µM*.
`NC(Cc1ccc(F)cc1)c1csc(NC(=O)NC(c2ccccc2)c2ccccc2)n1` (configuration not stated) gave KB-V1 cytotox inconclusive, KB-3-1 cytotox inconclusive, HT1080-NT tox 18µM* and HT1080 IDH1KD tx 16µM*.
`CC(=O)N1CCc2cc(S(=O)(=O)CCC(=O)Nc3ccc(C)cc3Br)ccc21` gave KB-V1 cytotox inactive and KB-3-1 cytotox inactive.
Screening CN(C)CC(C)(C)NS(=O)(=O)c1ccc(Cl)cc1 returned SW480 rerep inconclusive, MCF10A rerep 15µM*, KB-V1 cytotox inactive, KB-3-1 cytotox inactive, HT1080-NT tox 10% and HT1080 IDH1KD tx 1%.
N#C/C(=C1/SCC(c2ccccc2Cl)S1)n1ccnc1 (configuration not stated) was read as SW480 rerep 1% and MCF10A rerep 2%.
Cc1cc(NC(=O)CN2CCN(S(=O)(=O)c3ccc(Cl)cc3)CC2)no1 was read as SW480 rerep 2%, MCF10A rerep -4%, KB-V1 cytotox 16µM*, KB-3-1 cytotox inactive, HT1080-NT tox 4% and HT1080 IDH1KD tx -4%.
Screening O=C1CCC(C(=O)OCc2nnc(-c3ccccc3)o2)=NN1 returned SW480 rerep -10%, MCF10A rerep 1%, KB-V1 cytotox inactive, KB-3-1 cytotox inactive, HT1080-NT tox -2% and HT1080 IDH1KD tx -1%.
`O=C(c1cc(-c2cccc(O)c2)on1)N1CCN(C(c2ccccc2)c2ccccc2)CC1` gave SW480 rerep 18%, MCF10A rerep 6.5µM*, KB-V1 cytotox inconclusive, KB-3-1 cytotox 18µM*, HT1080-NT tox inconclusive and HT1080 IDH1KD tx inconclusive.
Screening COc1ccccc1C(c1nnnn1C(C)(C)C)N1CCCc2ccccc21 (configuration not stated) returned SW480 rerep inconclusive, MCF10A rerep -10%, KB-V1 cytotox 23µM*, KB-3-1 cytotox inconclusive, HT1080-NT tox -2% and HT1080 IDH1KD tx 10%.
For COc1ccccc1NC(=O)Nc1cc(NC(=O)Nc2ccccc2OC)c(C)nc1C the results were SW480 rerep inconclusive, MCF10A rerep inconclusive, KB-V1 cytotox inactive, KB-3-1 cytotox inactive, HT1080-NT tox 16µM* and HT1080 IDH1KD tx 16µM*.
For CCCCn1c(CNC(=O)c2cccs2)nc2ccccc21 the results were SW480 rerep -3%, MCF10A rerep 3%, KB-V1 cytotox inconclusive, KB-3-1 cytotox inconclusive, HT1080-NT tox 8% and HT1080 IDH1KD tx -7%.
`Cc1ccc([N+](=O)[O-])cc1S(=O)(=O)Nc1ccc(C(=O)N2CCN(C(=O)c3ccco3)CC2)cc1` gave SW480 rerep -29%, MCF10A rerep 5%, KB-V1 cytotox inactive, KB-3-1 cytotox inactive, HT1080-NT tox -4% and HT1080 IDH1KD tx -2%.
For CCn1c2ccccc2c2cc(/C=N/NC(=O)c3ccc(O)cc3)ccc21 the results were SW480 rerep inconclusive, MCF10A rerep inconclusive, KB-V1 cytotox 21µM*, KB-3-1 cytotox inconclusive, HT1080-NT tox inconclusive and HT1080 IDH1KD tx inconclusive.
